Measurements from PubChem BioAssay AID1347418 (Sanford-Burnham Center for Chemical Genomics, 2020).
The whole screen tested about 1,300 compounds, of which about 750 (58%) were called active. Some of the results follow.

Each compound was assayed against Sulfhydryl oxidase 1 (Homo sapiens) (UniProt O00391) (assay: inhibition of human sulfhydryl oxidase QSOX1 – biochemical, ROS-Glo H2O2 luminescence, HTS, primary screen (AID 1347418)). Conditions: recombinant QSOX1, ROS-Glo H2O2 luminescence; at 12.5 µM; stronger effect = higher value; active = any value above zero.
Sequence of Sulfhydryl oxidase 1 (Homo sapiens) (O00391 whole entry, looked up): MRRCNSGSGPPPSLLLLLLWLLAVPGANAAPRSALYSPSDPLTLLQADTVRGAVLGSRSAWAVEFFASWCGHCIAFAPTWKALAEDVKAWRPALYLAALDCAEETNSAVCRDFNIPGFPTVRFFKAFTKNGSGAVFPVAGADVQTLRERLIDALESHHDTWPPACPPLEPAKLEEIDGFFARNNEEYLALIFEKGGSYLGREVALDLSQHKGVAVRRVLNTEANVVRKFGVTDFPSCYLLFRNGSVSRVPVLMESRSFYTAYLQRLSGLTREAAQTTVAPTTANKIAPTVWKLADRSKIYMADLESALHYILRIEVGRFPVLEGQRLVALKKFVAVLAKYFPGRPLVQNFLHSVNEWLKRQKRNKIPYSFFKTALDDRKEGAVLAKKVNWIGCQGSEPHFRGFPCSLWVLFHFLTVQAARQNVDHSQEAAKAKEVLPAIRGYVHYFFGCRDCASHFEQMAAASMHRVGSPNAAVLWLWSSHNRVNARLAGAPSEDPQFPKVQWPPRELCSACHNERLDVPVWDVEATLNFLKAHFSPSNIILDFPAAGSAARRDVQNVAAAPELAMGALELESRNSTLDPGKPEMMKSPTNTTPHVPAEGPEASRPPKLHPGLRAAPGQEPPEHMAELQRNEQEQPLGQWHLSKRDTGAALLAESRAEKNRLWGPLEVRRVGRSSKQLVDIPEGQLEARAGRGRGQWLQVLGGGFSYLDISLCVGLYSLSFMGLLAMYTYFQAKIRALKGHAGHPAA

For C=CCn1c(=O)c2c(nc(-c3ccc(S(=O)(=O)O)cc3)n2C)n(C)c1=O, which inhibition is on record?
Its inhibition is -0.9% (inactive).

Which inhibition does the source give for NCC(O)c1ccc(O)c(O)c1 (stereo unspecified) here?
Its inhibition is 7.1% (active).

Which inhibition does the source give for C[C@H](NC(CCc1ccccc1)C(=O)O)C(=O)N1CCC[C@H]1C(=O)O (stereo partly specified) here?
The inhibition was -2.6% (inactive).

For COc1ccc(NC=O)c(C(=O)CCNC(C)=O)c1, which inhibition is on record?
Its inhibition is -0.8% (inactive).

With CN1CC(O)C(O)C(O)C1CO (stereo unspecified) as the compound, how does the inhibition read?
Its inhibition is 3.8% (active).

For CC(=O)OCC(=O)[C@@]1(O)CC[C@H]2[C@@H]3CCC4=CC(=O)CC[C@]4(C)[C@H]3C(=O)C[C@@]21C, which inhibition is on record?
Its inhibition is -7.3% (inactive).

With Cc1ccc(S(=O)(=O)/C=C/C#N)cc1 as the compound, how does the inhibition read?
Its inhibition is 0.7% (active).

CN1CCC(=C2c3ccccc3C=Cc3ccccc32)CC1 was tested. Which inhibition did it give?
Its inhibition is 2.2% (active).

For Nc1ncnc2c1ncn2[C@@H]1O[C@H](CO)[C@H](O)C1O (stereo partly specified), which inhibition is on record?
Its inhibition is -0.5% (inactive).

With O=C(CCNNC(=O)c1ccncc1)NCc1ccccc1 as the compound, how does the inhibition read?
Its inhibition is 3.1% (active).

How did the inhibition turn out when CC1(C)CCC2=C(O1)c1ccccc1C(=O)C2=O was run?
Its inhibition is 40.5% (active).

How did the inhibition turn out when Cc1ccc(O)c(N=Nc2ccccc2)n1 was run?
Its inhibition is 67.9% (active).

Which inhibition does the source give for CN[C@H](CC(C)C)C(=O)N[C@H]1C(=O)N[C@@H](CC(N)=O)C(=O)N[C@H]2C(=O)N[C@H]3C(=O)N[C@H](C(=O)N[C@H](C(=O)O)c4cc(O)cc(O)c4-c4cc3ccc4O)[C@H](O)c3ccc(c(Cl)c3)Oc3cc2cc(c3O[C@@H]2O[C@H](CO)[C@@H](O)[C@H](O)[C@H]2O[C@H]2C[C@](C)(N)[C@H](O)[C@H](C)O2)Oc2ccc(cc2Cl)[C@H]1O here?
Its inhibition is 3.1% (active).

With CC(=O)O[C@H]1CC2(C)[C@@H](C[C@@H](O)[C@H]3[C@@]4(C)CC[C@@H](O)[C@@H](C)[C@@H]4CC[C@@]32C)/C1=C(/CCC=C(C)C)C(=O)O (stereo partly specified) as the compound, how does the inhibition read?
Its inhibition is 2.7% (active).

With CC/C(=C(\c1ccccc1)c1ccc(OCCN(C)C)cc1)c1ccccc1 as the compound, how does the inhibition read?
Its inhibition is 2.2% (active).

How did the inhibition turn out when COc1ccc(CCn2nnnc2C2(c3ccc(C)cc3)CC2)cc1 was run?
Its inhibition is 0.5% (active).

For N[C@H](C(=O)O)[C@H](O)C(=O)O, which inhibition is on record?
Its inhibition is 0.9% (active).

Cc1nc(N=Nc2ccc(C(=O)O)cc2)c(COP(=O)(O)O)c(C=O)c1O was tested. Which inhibition did it give?
The inhibition was 0.9% (active).

Which inhibition does the source give for COc1cc2nc(N3CCN(C(=O)c4ccco4)CC3)nc(N)c2cc1OC here?
The inhibition was -0.3% (inactive).

Which inhibition does the source give for CN(C)CCN(Cc1cccs1)c1ccccn1 here?
The inhibition was 7% (active).

COc1cc(NS(C)(=O)=O)ccc1Nc1c2ccccc2nc2ccccc12 was tested. Which inhibition did it give?
Its inhibition is 42.7% (active).

CC1=C(C(=O)O)N2C(=O)[C@@H](NC(=O)C(N)c3ccccc3)[C@H]2SC1 (stereo partly specified) was tested. Which inhibition did it give?
Its inhibition is 2.2% (active).

For Nc1ccc(-c2nc3ccc(-c4nc5ccc(N)cc5[nH]4)cc3[nH]2)cc1, which inhibition is on record?
The inhibition was 44.6% (active).

How did the inhibition turn out when C=CC(N)CCC(=O)O (stereo unspecified) was run?
The inhibition was 0.6% (active).

With CCCN(CC1CC1)c1nc(C)nc(Nc2c(Cl)cc(Cl)cc2Cl)c1Cl as the compound, how does the inhibition read?
The inhibition was 0.1% (active).

With O=NN(CCCl)C(=O)NCCCl as the compound, how does the inhibition read?
The inhibition was -3.4% (inactive).
